From the antibiotic and cytotoxicity screens of Wong et al. (2023)
About 3,300 (8.5%) of roughly 39,000 compounds were called active. What follows is part of a selection rich in actives, with near analogues and random picks from the rest.

Test system: HepG2
Assay: cytotoxicity call (relative viability < 0.9)
Conditions: 10 µM

Compound	cytotoxicity call
CC#CC(=O)NS(=O)(=O)c1ccccc1	inactive
C[C@@H]1CCCCO[C@@H](CN(C)Cc2ccccc2)[C@@H](C)CN([C@H](C)CO)C(=O)c2cc(NC(=O)Nc3ccc(F)cc3)ccc2O1	inactive
O=c1nc(N2CCc3ccccc3C2)cn[nH]1	inactive
C[C@@H]1CN([C@H](C)CO)C(=O)c2cc(-c3ccc(F)cc3)cnc2O[C@@H]1CN(C)C(=O)Cc1ccccn1	inactive
C[C@@H]1CN([C@H](C)CO)C(=O)Cc2cc(NC(=O)Nc3cccc4ccccc34)ccc2O[C@H]1CN(C)S(=O)(=O)c1ccc(Cl)cc1	inactive
COc1ccc2c3c([nH]c2c1)[C@@H](CO)N(C[C@]13CCN(CC1)Cc1cc(on1)-c1ccccc1)C(=O)Nc1ccc(cc1)F	inactive
COc1ccc(NC(C)=S)cc1C	inactive
O=C(C[C@H]1CC[C@H]2[C@@H](COC[C@H](O)CN2S(=O)(=O)c2ccc(F)cc2)O1)N[C@@H]1CCN(Cc2ccccc2)C1	inactive
CC(C)CC#Cc1ccc2c(c1)O[C@H](CN(C)C(=O)c1ccccn1)[C@H](C)CN([C@H](C)CO)S2(=O)=O	inactive
CC(C)NC(=O)Nc1cccc2c1O[C@H](CN(C)Cc1ccc(-c3ccccc3)cc1)[C@H](C)CN([C@H](C)CO)C2=O	inactive
O=C(C1=C[C@@H](c2csc3ccccc23)C[C@@H](OCc2ccc(CO)cc2)O1)N1CCN(Cc2ccc3c(c2)OCO3)CC1	active
C[C@@H]1CN([C@H](C)CO)C(=O)c2cc(NC(=O)c3ccccc3)ccc2O[C@@H](C)CCCCO[C@@H]1CN(C)Cc1ccc(Cl)c(Cl)c1	active
Cc1[nH]c(=O)[nH]c(=O)c1S(=O)(=O)N1CCC(C(=O)NCCC(C)C)CC1	inactive
C[C@H]1CCCCO[C@@H](CN(C)C(=O)NC2CCCCC2)[C@@H](C)CN([C@@H](C)CO)C(=O)c2cc(NC(=O)Nc3ccc(C(F)(F)F)cc3)ccc2O1	active
CN1CCN(C(=O)C[C@H]2CC[C@H]3[C@@H](COc4ccc(NC(=O)c5ccc(F)c(F)c5)cc4C(=O)N3C)O2)CC1	inactive
C[C@@H]1CCCCO[C@@H](CN(C)Cc2ccc(Cl)c(Cl)c2)[C@@H](C)CN([C@@H](C)CO)C(=O)c2cc(NC(=O)Nc3cccc4ccccc34)ccc2O1	active
NCC[C@H]1CC[C@H](NC(=O)Cc2ccncc2)[C@@H](CO)O1	inactive
CN1C(=O)[C@@H]2CN(c3ncccn3)C[C@@H]2C12CCN(S(C)(=O)=O)CC2	inactive
C[C@H](CO)N1C[C@H](C)[C@H](CN(C)S(=O)(=O)c2ccc(F)cc2)Oc2ccc(NS(C)(=O)=O)cc2C1=O	inactive
C[C@@H]1CCCCO[C@H](CN(C)Cc2ccc(Cl)c(Cl)c2)[C@@H](C)CN([C@@H](C)CO)C(=O)c2cc(N(C)C)ccc2O1	inactive
COc1ccc(CN(C)C[C@@H]2Oc3ccc(NC(=O)Nc4cccc5ccccc45)cc3CC(=O)N([C@@H](C)CO)C[C@@H]2C)cc1	active
C[C@@H]1CN([C@@H](C)CO)C(=O)Cc2cc(NC(=O)CCCCCC(=O)Nc3ccccc3N)ccc2O[C@@H]1CN(C)C(=O)Nc1ccc(F)cc1	inactive

Compound	cytotoxicity call
O=C(CNCCO)Nc1ccc(F)c(Cl)c1	inactive
Cc1cnc(Nc2ccc(F)cc2Cl)nc1-c1c[nH]c(C(=O)N[C@H](CO)c2cccc(Cl)c2)c1	active
C[C@@H]1CN([C@@H](C)CO)C(=O)c2cc(NC(=O)Nc3ccc4c(c3)OCO4)ccc2O[C@@H]1CN(C)Cc1ccc(Cl)c(Cl)c1	active
O=C(C[C@H]1C[C@H]2c3cc(NC(=O)NC4CCCC4)ccc3O[C@H]2[C@@H](CO)O1)NCc1ccc(Oc2ccccc2)cc1	inactive
C[C@H]1CN([C@@H](C)CO)C(=O)c2cc(NC(=O)NC3CCCCC3)ccc2O[C@H]1CN(C)Cc1ccc(Oc2ccccc2)cc1	inactive
COc1ccc(NC(=O)Nc2ccc3c(c2)C(=O)N([C@@H](C)CO)C[C@@H](C)[C@H](CN(C)Cc2ccc(Cl)c(Cl)c2)OCCCC[C@H](C)O3)cc1	inactive
CC(C)(C)[S@@](=O)N1Cc2cc(C(=O)N3CCCCC3)nc(-c3cccc(-c4ccc(F)cc4)c3)c2[C@H]1CCO	inactive
CC(C)NC(=O)N(C)C[C@H]1Oc2ccc(NC(=O)Cn3cnnn3)cc2C(=O)N([C@H](C)CO)C[C@H]1C	inactive
C[C@@H]1CN([C@@H](C)CO)C(=O)Cc2cc(NS(=O)(=O)c3cccs3)ccc2O[C@H]1CN(C)Cc1ccncc1	inactive
O=C(C[C@H]1CC[C@H]2[C@@H](COC[C@@H](O)CN2S(=O)(=O)c2cccc(F)c2)O1)NCc1ccncn1	inactive
C[C@H]1CN([C@@H](C)CO)C(=O)CCCn2nncc2CO[C@H]1CN(C)C(=O)Nc1ccccc1C(F)(F)F	active
C[C@@H]1CN([C@H](C)CO)C(=O)Cc2cc(NC(=O)CCC(F)(F)F)ccc2O[C@H]1CN(C)C(=O)Nc1ccc(C(F)(F)F)cc1	inactive
COc1ccc(S(=O)(=O)N(C)C[C@H]2Oc3ccc(NS(=O)(=O)c4cccs4)cc3C(=O)N([C@H](C)CO)C[C@@H]2C)cc1	inactive
CCCNC(=O)N(C)C[C@@H]1Oc2cc(C#Cc3ccccn3)ccc2S(=O)(=O)N([C@H](C)CO)C[C@H]1C	inactive
Cc1ccc(S(=O)(=O)Nc2ccc3c(c2)C(=O)N([C@@H](C)CO)C[C@@H](C)[C@H](CN(C)Cc2ccc(C(F)(F)F)cc2)OCCCC[C@@H](C)O3)cc1	active
COCC(=O)N1C[C@H](C)[C@H](OC)CN(C)C(=O)c2ccc(NC(=O)c3ccc(OC)cc3)cc2OC[C@H]1C	inactive
COc1ccc(CNC(=O)C[C@@H]2C[C@@H]3c4cc(NC(=O)NC5CCCC5)ccc4O[C@@H]3[C@@H](CO)O2)cc1	inactive
C[C@H]1CN([C@@H](C)CO)C(=O)c2cc(NC(=O)CCCN(C)C)ccc2O[C@@H]1CN(C)Cc1ccc2c(c1)OCO2	inactive
O=C(NC1CCCCC1)[C@@H]1C(c2ccc(Cl)cc2)=C(S(=O)(=O)c2ccccc2)C(=O)N1Cc1ccc(-c2ccccc2)cc1	inactive
C[C@@H]1CN([C@H](C)CO)C(=O)c2cc(C#C[C@@H](C)O)cnc2O[C@@H]1CN(C)C(=O)CN1CCOCC1	inactive
C=C1C(=O)OC2C1CCC(C)=CCCC1(C)OC21 (stereo unspecified)	active
